SMILES strings stand for the structures. About 83,000 compounds went through this panel and 20% of them were active in at least one assay; those are over-represented in the sample as a whole.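 Step 1: grow cells in 96-well plates. Step 2: add test compound at a single concentration. Step 3: incubate 48 h. Step 4: record percent growth.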 A number with no mark means an inactive call. Active and inactive are the calls of the source. How the source made its calls: active means growth percent below 10; inactive means the rest.

For the test, the system named is RPMI-8226 leukemia. Put plainly: NCI-60 one-dose screen, 48 h (100 = growth as untreated, 0 = no growth, -100 = all killed). The following applies: 10 µM.
In the case of `C#CCNC(=O)CCC(=O)OC[C@]12CC[C@@H](C(=C)C)[C@@H]1C1CC[C@@H]3[C@@]4(C)CCCNC(C)(C)[C@@H]4CC[C@@]3(C)[C@]1(C)CC2` (stereo not given in full), the growth was -6.58% (active).

Turning to `Cc1ccc(-c2nc(Nc3ccc(S(N)(=O)=O)cc3)c3ccccc3n2)cc1`, the growth was 29.2%.

Regarding `N#Cc1ccc(-c2nn(-c3ccc(C(=O)O)cc3)cc2CNc2cccc(Br)c2)cc1`, the growth was 33.1%.

Consider `Cc1noc2c(Cc3ccc([N+](=O)[O-])cc3)nn(CC(=O)N/N=C/c3ccc(Br)cc3)c(=O)c12`, for which the growth is 91.2%.

Take `Cc1ccc(/C=C/C(=O)c2ccc(NC(=O)CSc3nnc(-c4c[nH]c5ccccc45)n3-c3ccccc3)cc2)c(C)c1`: the growth is 22.8%.

`O=C1c2ccccc2C(=O)c2c1c(C(=O)c1ccc(Cl)cc1)n1c2ccc2c3ccccc3ccc21`: the growth was 101%.

With `COc1ccc(C(=O)Nc2sc3c(c2C#N)CCC(=O)C3)cc1C(F)(F)F`, the growth is 4.37% (active).

For the compound `COc1ccc(C2NC(=S)NC(C)=C2C(=O)OC(C)C)cc1OC` (stereo not given), the growth was 104%.

Turning to `COc1ccc(OC)c(/C=N/NC(=O)c2ccc3nc(-c4ccc(Cl)cc4)[nH]c3c2)c1`, the growth was 37.7%.

Consider `Nc1nc(Nc2ccc(Cl)cc2)n(Cc2cccc(Br)c2)n1`, for which the growth is 2.44% (active).

For the compound `O=C(CSc1nnc(-c2ccc3nc(-c4ccc(Cl)cc4)[nH]c3c2)o1)Nc1ccc(Br)cc1`, the growth is 0.539% (active).

Take `COc1cc2c(cc1OC)CN(CCCCOc1cc(O)c3c(=O)cc(-c4ccccc4)oc3c1)CC2`: the growth is 24.1%.

For `O=C(CSc1nnc(-c2c[nH]c3ccccc23)n1-c1ccccc1)c1ccc(Br)cc1`, the growth was 54.4%.

With `Cc1ccc(/C=C/C(=O)c2ccc(NC(=O)CSc3nnc(-c4c[nH]c5ccccc45)n3-c3ccccc3)cc2)cc1`, the growth was 4.29% (active).

On to `CC1=C(c2cc(-c3ccc(Cl)cc3)c(C#N)c(N)n2)C(c2ccccc2)NC(=S)N1` (stereo not given), for which the growth is 9.51% (active).

On to `COc1ccc(-c2cc(-c3cc(C(=O)c4ccccc4)n4ccc(C)cc34)nc(N)c2C#N)cc1`, for which the growth was 78.9%.

For `COc1cc2c3c(n(CCCNCCO)c(=O)c2cc1OC)-c1nc2c(cc1C3=O)OCO2`, the growth is 3.98% (active).

`COc1ccc(/C=C/C(=O)c2ccc(N3CCN(C)CC3)cc2)c(C(F)(F)F)c1`: the growth was 0.333% (active).

Take `Cn1cc(/C=N/Nc2cccc(Cl)n2)c2ccccc21`: the growth is 47.6%.

Turning to `COc1ccc(C(=O)CSc2nnc(-c3c[nH]c4ccccc34)n2-c2ccccc2)cc1`, the growth was 72.7%.

Regarding `N#Cc1c(NC(=O)c2ccc(C(F)(F)F)c(Cl)c2)sc2c1CCC(=O)C2`, the growth was 0.426% (active).

With `COc1cc(/C=C/C(=O)c2ccc(NC(=O)CSc3nnc(-c4c[nH]c5ccccc45)n3-c3ccccc3)cc2)cc(OC)c1OC`, the growth was 6.57% (active).

With `O=C(Nc1cccc([N+](=O)[O-])c1)Nc1cccc([N+](=O)[O-])c1`, the growth was 31.9%.

As to `COc1cc(NC(=O)CSc2nnc(-c3ccc4nc(-c5ccc(Cl)cc5)[nH]c4c3)o2)cc(OC)c1OC`, the growth is 21.3%.

Consider `O=S(=O)(Nc1ncccn1)c1ccc(-n2c(-c3ccc(Br)cc3)nc(-c3ccccc3)c2-c2ccccc2)cc1`, for which the growth was 33.8%.

In the case of `CCN1CCN(Cc2ccc(C(=O)Nc3cccc(-c4cn(-c5ccc6oc(=O)ccc6c5)nn4)c3)cc2C(F)(F)F)CC1`, the growth was -40.7% (active).

Consider `Cc1cc(=O)oc2cc(OCCCCOc3ccc(/C=C/C(=O)Nc4ccc(F)c(Cl)c4)cc3)ccc12`, for which the growth was 92.6%.

As for `Cc1cc(C)nc(/N=C(\N)Nc2ccc(S(=O)(=O)Nc3nc(C)cc(C)n3)cc2)n1`, the growth was 98.9%.

Regarding `Cc1cccc(-c2nc(Nc3ccccc3C(=O)O)c3ccccc3n2)c1`, the growth is 28.6%.

`C=C1CCC2C3(C)COC(c4cccc(F)c4)OC3CCC2(C)C1CC(O)C1=CCOC1=O` (stereo not given): the growth was 20.6%.

In the case of `CC1CC(c2ccc(N(C)C)cc2)=NN1c1nc(O)c(C2=c3cc(Br)ccc3=NC2=O)s1` (stereo not given), the growth was 28.1%.

On to `C/C(=N\NC(N)=S)c1ccc(Nc2nc(SC(C)C)nc(-c3ccccc3)c2C#N)cc1`, for which the growth is 72.3%.

As to `O=c1c2ccccc2nc(COc2ccccc2)n1/N=C/c1ccc(N2CCCC2)cc1`, the growth is 64.1%.

With `CN1CCN(Cc2ccc(NC(=O)c3cncc(C#Cc4cnc5ccc(N[C@H]6CCOC6)nn45)c3)cc2C(F)(F)F)CC1`, the growth was -35.1% (active).

Turning to `Cn1cc(-c2cc(N)n3nc(-c4c[nH]c5ccc(Br)cc45)cc3n2)c2cc(Br)cnc21`, the growth was -6.39% (active).

In the case of `CC(=O)Nc1ccc(-n2cnc3cc(-c4ccc(NS(C)(=O)=O)cc4)ccc32)cc1`, the growth is 55.8%.

For the compound `COc1ccccc1C(=O)NNC(=O)CSc1nc2c(c(=O)[nH]1)CCCC2`, the growth is 98.1%.

As to `O=c1[nH]c2ccccc2cc1CSc1ccc(Nc2nccc(-c3ccc(C(F)(F)F)cc3)n2)cc1`, the growth was 69.5%.

Regarding `COc1cnc2c(c1)C(=O)c1c-2n(CCCNCCO)c(=O)c2cc(OC)c(OC)cc12`, the growth was 4.21% (active).

`C/C(=N\N=C\c1ccc(Cl)c([N+](=O)[O-])c1)c1ccc2c(c1)Nc1ccccc1S2`: the growth is 33.3%.

The values are drawn from PubChem BioAssay (NCI).
